Screening data (PubChem)
Rows were chosen to be rich in hits. Some 6% of all compounds tested hit in one or more screens of this group.
D3 antag – D3 dopamine receptor (human) antagonism. AID 652054. P35462. max response, negative = inhibition, %. D3R cells, DiscoveRx beta-arrestin luminescence, antagonist mode; hits give low values. actives 2.5% (n = 360,000); in the data active = max response below about -50%; inconclusive = no clear call, values can overlap the other calls
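Cells plated overnight at 1500 cells/well, then exposed to library compounds with dopamine controls for 90 minutes at 37 degrees C. DiscoveRx reagent added for 30–60 minutes at room temperature; luminescence read, quantitative HTS format.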
D1 ag – activates the human D1 dopamine receptor; P21728; HEK293 T-REx D1 cells, calcium flux, agonist mode; activation, % at 2 µM; actives 1% (n = 360,000); in the data active = activation above about 30%
Target sequence (P21728 whole entry, looked up): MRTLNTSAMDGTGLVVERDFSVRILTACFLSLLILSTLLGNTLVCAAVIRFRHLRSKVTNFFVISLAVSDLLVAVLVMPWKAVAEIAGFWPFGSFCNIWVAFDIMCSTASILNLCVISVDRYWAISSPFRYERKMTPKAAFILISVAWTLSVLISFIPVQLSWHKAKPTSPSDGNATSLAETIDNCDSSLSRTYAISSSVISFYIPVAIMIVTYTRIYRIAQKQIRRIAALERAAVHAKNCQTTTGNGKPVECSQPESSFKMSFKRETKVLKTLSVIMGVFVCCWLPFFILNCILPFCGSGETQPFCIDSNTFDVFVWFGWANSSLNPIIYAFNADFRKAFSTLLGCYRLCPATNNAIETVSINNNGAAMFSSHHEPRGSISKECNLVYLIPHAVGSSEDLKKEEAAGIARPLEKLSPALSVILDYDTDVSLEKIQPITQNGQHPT
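Agonism was scored from calcium flux recorded over 180 s (1 read/s) after pintool compound addition, following a 10-cycle baseline. Cells were inducible force-coupled HEK293 TREx D1, plated overnight at 30 C and loaded with no-wash calcium dye.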
D1 antagonist – human D1 dopamine receptor antagonism. P21728. HEK293 TREx D1 cells, calcium flux, dopamine EC80; hits give low values. activity change, negative = inhibition, % at 10 µM. actives 3.2% (n = 360,000); in the data active = activity change below about -30%
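Using tetracycline-induced force-coupled D1 Hek293 cells and a calcium dye, signals were followed for 180 s after compound, then for 180 s after EC80 dopamine, to detect inhibitors.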
D1 potentiator – enhances dopamine response at the human D1 receptor; actives 0.036% (n = 360,000); HEK293 TREx D1 cells, calcium flux, dopamine EC20 potentiation; potentiation, % at 10 µM; in the data active = potentiation above about 30%
DRD3 agonist – agonists of human D3 dopamine receptor. max activation, %. D3R DiscoveRx beta-arrestin cells, luminescence, 90 min. P35462. actives 0.58% (n = 410,000); in the data active = max activation above about 30%
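Agonist-mode cell screen: cells plated at 1500/well and incubated overnight at 37 °C, then exposed to library compounds for 90 min at 37 °C. Detection reagent was added for 30–60 min at room temperature, and luminescence was read.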
A number is an active result.

How did COc1cc(C(=O)/C=C/c2cccnc2)c([N+](=O)[O-])cc1OC do in these assays?
D3 antag: -73; D1 ag: inactive; D1 antagonist: inactive; D1 potentiator: inactive; DRD3 agonist: inactive

What do the screens show for `CCC(O)CNc1nc(-n2nc(C)cc2C)nc2sc3c(c12)CCCC3` (stereo not drawn)?
D1 ag: inactive; D1 antagonist: inactive; D1 potentiator: inactive

How did CC1CCCCN1C(=O)c1cccc(NC2=C(Cl)C(=O)N(Cc3ccccc3)C2=O)c1 (stereo not drawn) do in these assays?
D3 antag: inactive; D1 ag: inactive; D1 antagonist: inactive; D1 potentiator: inactive; DRD3 agonist: inactive

How did Cc1ccccc1NC(=O)NCCCN1CCN(C)CC1 do in these assays?
D3 antag: inactive; D1 ag: inactive; D1 antagonist: inactive; D1 potentiator: inactive; DRD3 agonist: inactive

How did O=[N+]([O-])c1ccc(-n2ccnc2)cc1 do in these assays?
D3 antag: inactive; D1 ag: inactive; D1 antagonist: -38; D1 potentiator: inactive; DRD3 agonist: inactive

Results for Cn1nc(C(=O)NCc2ccccc2)c2ccccc2c1=O ?
D3 antag: inactive; D1 ag: inactive; D1 antagonist: inactive; D1 potentiator: inactive; DRD3 agonist: inactive

What do the screens show for `COc1cc(/C=C2/CC/C(=C/c3ccc(O)c(OC)c3)C2=O)ccc1O`?
D3 antag: inactive; D1 ag: 78; D1 antagonist: inactive; D1 potentiator: inactive; DRD3 agonist: inactive

Results for CN1C[C@@H]2C(c3ccc(C(F)(F)F)cc3)C3(c4ccccc4)CC2(C3)[C@H]1c1ccccc1 (stereo partly drawn) ?
D3 antag: inconclusive; D1 ag: inactive; D1 antagonist: inactive; D1 potentiator: inactive; DRD3 agonist: inactive

What do the screens show for `CC(=O)NC(c1ccccc1)c1nc(-c2cccs2)cs1` (stereo not drawn)?
D3 antag: inactive; DRD3 agonist: inactive

How did CCCN1CCC(C(=O)NC(c2ccc(Cl)cc2)c2ccsc2)CC1 (stereo not drawn) do in these assays?
D3 antag: -56.2; DRD3 agonist: inactive

How did c1ccc(N2CCN(c3ncnc4scc(-c5cccs5)c34)CC2)cc1 do in these assays?
D3 antag: inactive; D1 ag: inactive; D1 antagonist: inactive; D1 potentiator: inactive; DRD3 agonist: 51

Results for Cc1ccc2oc(=O)n(Cc3ccc(OC(C)C)cc3)c2c1 ?
D3 antag: inactive; D1 ag: inactive; D1 antagonist: inactive; D1 potentiator: inactive; DRD3 agonist: inactive

What do the screens show for `Cc1ccc(NC(=S)C2=C(O)c3ccccc3N(C)S2(=O)=O)cc1`?
D3 antag: -72.7; D1 ag: inactive; D1 antagonist: inactive; D1 potentiator: inactive; DRD3 agonist: inactive

How did N#Cc1ccc(OCCN2CCc3ccccc3C2)cc1 do in these assays?
D3 antag: -78.8; DRD3 agonist: inactive

How did Cc1[nH]n(-c2ccccc2)c(=S)c1C=Nc1cccc([N+](=O)[O-])c1 do in these assays?
D3 antag: -99.5; D1 ag: inactive; D1 antagonist: inactive; D1 potentiator: inactive; DRD3 agonist: inactive

Results for Fc1ccc(-c2noc3ncnc(NCc4cccc(Cl)c4)c23)cc1 ?
D1 ag: inactive; D1 antagonist: inactive; D1 potentiator: inactive; DRD3 agonist: inactive

Results for CCN(CC)C(=O)Cn1cc(C(=O)C(=O)NCCc2ccccc2)c2ccccc21 ?
D3 antag: inactive; D1 ag: inactive; D1 antagonist: inactive; D1 potentiator: inactive; DRD3 agonist: inactive

How did CCOC(=O)CSC1=N/C(=C\c2cccnc2)C(=O)N1c1ccc(OC)cc1 do in these assays?
D3 antag: inactive; D1 ag: inactive; D1 antagonist: inactive; D1 potentiator: inactive; DRD3 agonist: inactive

Results for Cn1c(-c2nonc2N)nc2ccccc21 ?
D3 antag: inactive; D1 ag: inactive; D1 antagonist: inactive; D1 potentiator: inactive; DRD3 agonist: inactive

What do the screens show for `Cc1cccc(OCCC(=O)Nc2ccc(S(=O)(=O)N3CCCC3)cc2)c1`?
D3 antag: inactive; D1 ag: inactive; D1 antagonist: inactive; D1 potentiator: inactive; DRD3 agonist: inactive

Results for Cc1ccc(CCNC(=O)c2ccc(CSCc3ccc(C)cc3)o2)cc1 ?
D1 ag: 31; D1 antagonist: inactive; D1 potentiator: inactive; DRD3 agonist: inactive

What do the screens show for `Cc1cccc(NC(=O)CSc2nc3c(oc4ccccc43)c(=O)n2-c2ccccc2)c1C`?
D1 ag: inactive; D1 antagonist: inactive; D1 potentiator: inactive; DRD3 agonist: inactive

What do the screens show for `C[C@H](CO)N1C[C@H](C)[C@@H](CN(C)S(=O)(=O)c2ccc(F)cc2)OCc2cn(nn2)CCCC1=O`?
D3 antag: inactive; DRD3 agonist: inactive

What do the screens show for `COc1ccc(N2CC(NC(=O)c3ccc4c(c3)OCO4)CC2=O)cc1OC` (stereo not drawn)?
D1 ag: inactive; D1 potentiator: inactive; DRD3 agonist: inactive

What do the screens show for `O=C(Oc1ccc(Cl)cc1)N1CCOCC1`?
D3 antag: inactive; D1 ag: inactive; D1 antagonist: inactive; D1 potentiator: inactive; DRD3 agonist: inactive

Results for Fc1ccc(-[n+]2nc(Nc3ccccc3)sc2-c2c(Cl)cccc2Cl)cc1 ?
D3 antag: inactive; D1 ag: 49.3; D1 antagonist: inactive; D1 potentiator: inactive; DRD3 agonist: inactive

How did CCOC(=O)c1[nH]c2ccccc2c1NC(=O)c1c(F)cccc1F do in these assays?
D1 ag: inactive; D1 antagonist: inactive; D1 potentiator: inactive; DRD3 agonist: inactive

How did COC(=O)c1ccc(NC(=O)C[n+]2ccccc2C)cc1 do in these assays?
D3 antag: -59; D1 ag: inactive; D1 antagonist: inactive; D1 potentiator: inactive; DRD3 agonist: inactive

What do the screens show for `C=CCn1c(SCc2ccc(C(=O)O)cc2)nc2sc(C)c(C)c2c1=O`?
D3 antag: inactive; D1 ag: inactive; D1 antagonist: inactive; D1 potentiator: inactive; DRD3 agonist: inactive

Results for C[C@@H](O)[C@H](N)C(=O)O ?
DRD3 agonist: inactive

Results for COc1cc(C=C2C(=O)c3ccccc3C2=O)ccc1O ?
D3 antag: -77; D1 ag: inactive; D1 antagonist: inactive; D1 potentiator: inactive; DRD3 agonist: inactive

How did CC1CCN(C(=O)CSc2nnc(CNC(=O)c3ccc(S(=O)(=O)N(C)C)cc3)o2)CC1 do in these assays?
D3 antag: inactive; D1 ag: inactive; D1 antagonist: -45.3; D1 potentiator: inactive; DRD3 agonist: inactive

How did Cc1ccc(S(=O)(=O)NCC(=O)NCC(=O)OCc2c(F)cccc2Cl)cc1 do in these assays?
D3 antag: inactive; D1 ag: inactive; D1 antagonist: -62; D1 potentiator: inactive; DRD3 agonist: inactive

What do the screens show for `COc1cc(OC)cc(C(=O)NNC(=O)C2CCC2)c1`?
D3 antag: inactive; DRD3 agonist: inactive

What do the screens show for `COc1ccc(CCNC(=O)c2c(N)no[n+]2[O-])cc1OC`?
D3 antag: inconclusive; D1 ag: inactive; D1 antagonist: -31; D1 potentiator: inactive; DRD3 agonist: inactive
